High-throughput results from PubChem.
In the library only some 3.8% were active in any assay of this set; here they are far more common.
HepG2 tox = HepG2 cytotoxicity, counter-screen for TGF-b inhibitors; AID 588856; HepG2 CAGA-GFP viability, ATP luminescence, 18 h; Potency, µM (top dose mostly 46.1 µM), without a hit: at the top dose activity change, negative = cytotoxicity, usual class: cytotoxic; 410,000 tested, 0.76% active
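HepG2 CAGA-GFP cells (1000/well, DMEM with 1% FBS) received compound, then TGF-beta at 500 pg/mL final, and were incubated 18 hours at 37 degrees C. Viability was read by CellTiter-Glo luminescence. Media-only wells were set as complete cell-killing and DMSO as no toxicity.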
HT1080-NT tox = kills 2HG-producing HT-1080-NT fibrosarcoma cells; Potency, µM (highest dose often 46.1 µM), without a hit: at the top dose activity, negative = less viability, actives largely listed as cytotoxic; HT-1080-NT fibrosarcoma viability, CellTiter-Glo ATP luminescence, 48 h; 360,000 tested, 1.6% active;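 also: NT is the 2HG producing partner of a matched IDH1 knockdown line; 0% = DMSO-treated cells and -100% = media-only wells without cells; nearly all actives have a fitted effect of over 55% in size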
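HT-1080-NT fibrosarcoma cells (2HG-overproducing), 750 cells/well in RPMI with 5% FBS, dosed after 2 h and incubated 48 h at 37C. CellTiter-Glo luminescence normalized to DMSO and no-cell wells; concentration-response curves fitted and classed.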
TGFb inhibitor = TGF-b pathway inhibition; 410,000 tested, 1.2% active; Potency, µM (doses to about 46.1 µM), inactives show at the top dose activity, negative = inhibition, hits mostly inhibitors; AID 588855; HepG2 CAGA-GFP TGF-b/SMAD3 reporter, GFP fluorescence, 18 h; TGF-beta stimulated, 500 pg/mL final; also: % is scaled to controls: 0 for no effect and ±100 for the full control effect; nearly all actives have a fitted effect of over 65% in size
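Cell-based qHTS in HEPG2 carrying a CAGA-GFP Smad reporter; compounds added before 500 pg/mL final TGF-beta, 18 h incubation at 37 degrees C, GFP fluorescence quantified per cell by imaging cytometry.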
HT1080 IDH1KD tx = kills HT-1080 cells with IDH1 knockdown; HT-1080 IDH1 knockdown viability, ATP luminescence, 48 h; Potency, µM (series often up to 46.1 µM), without a hit: at the top dose activity, negative = toxicity, actives largely listed as cytotoxic; 360,000 tested, 2% active; AID 686971;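 also: 0% = DMSO wells and -100% = cell-free medium wells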
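Viability of IDH1-knockdown HT-1080 fibrosarcoma cells was assessed by CellTiter-Glo after 48 h at 37 °C with titrated compound; concentration-effect curves were classified by fit quality and response size.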
ATXN2 expr inh = ATXN2 expression inhibition; HEK-293 ATXN2-luciferase reporter, luminescence, 24 h; Potency, µM (doses to about 57 µM), without a hit: top-dose activity change, negative = inhibition, hits mostly inhibitors; 360,000 tested, 0.72% active; AID 1745845; also: % is scaled to controls: 0 for no effect and ±100 for the full control effect; nearly all actives have a fitted effect of over 55% in size
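ATXN2-luciferase reporter cells (luciferase flanked by upstream and downstream ATXN2 gene portions) were treated 24 h at 37 °C with compounds at up to 57 uM. SteadyGlo luminescence gave expression; GF-AFC fluorescence gave viability.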
ATXN viability = cell viability loss in ATXN counter-screen; S2 cells (HEK-293 line with an ATXN2-luciferase reporter) viability, CellTiter-Fluor protease fluorescence, 24 h; Potency, µM (titrated, usually from 56.7 µM), usual class: cytotoxic; 400,000 tested, 0.49% active; AID 651635; also: nearly all actives have a fitted effect of over 40% in size
Starred values were filed as active, the others as inactive; i = inactive; ? = inconclusive; nt = not tested or not shown; [ ] = another dose, or the depositor's remark. Calls follow the shape of the dose curve; as a rule, active = well fitted curve in the direction sought with a large enough effect; inconclusive = small, poorly fitted or top-dose-only effect, or another doubt; inactive = no such curve, though single readings can be large; an effect the other way counts as inactive or inconclusive. Potency is read from the fitted curve at half-maximal effect.

SMILES	HepG2 tox	HT1080-NT tox	TGFb inhibitor	HT1080 IDH1KD tx	ATXN2 expr inh	ATXN viability
O=C(Nc1ccc2nc3n(c(=O)c2c1)CCCCC3)c1cc([N+](=O)[O-])ccc1F	13µM*	?	?	?	?	nt
COc1ccc(/C=N/NC(=O)CSCC(=O)Nc2ccccc2)cc1	-2%	1%	-17%	-1%	6%	i
O=C(N/N=C/c1cn(Cc2ccccc2)c2ccccc12)c1cccnc1	-37%	-20%	2.8µM*	-30%	?	i
COc1ccc(C2CC(=O)N(Cc3ccc(F)cc3)c3ccccc3S2)cc1 (stereo unspecified)	-43%	nt	16µM*	nt	?	?
C[C@H]1CN([C@@H](C)CO)C(=O)CCCn2nncc2CO[C@@H]1CN(C)S(=O)(=O)c1cn(C)cn1	37%	6%	21%	11%	7%	i
Cc1cc(/C=C2/SC(=S)N(c3cccc(Cl)c3)C2=O)c(C)n1-c1cccnc1	-4%	?	?	3.3µM*	-2%	?
O=C(N/N=C/c1ccc2c(c1)OCO2)c1cccc(NC(=O)c2ccccc2Cl)c1	-19%	12µM*	-20%	8.2µM*	-4%	?
COc1ccc(NC(=O)Nc2cccc(OCc3cc(=O)n4cccc(C)c4n3)c2)c(OC)c1	-9%	nt	?	nt	nt	nt
CCc1ccc(CN(Cc2ccco2)c2cnc(S(C)(=O)=O)nc2C(=O)Nc2c(C)cccc2C)cc1	-29%	nt	?	nt	3%	i
Cc1ccc(OCCCC(=O)Nc2sc3c(c2C(N)=O)CCCC3)cc1	-34%	nt	?	nt	-20%	i
CCOC(=O)N1CCc2c(sc3c2c(=O)n(CCc2ccccc2)c(=O)n3Cc2ccc(F)cc2)C1	-13%	nt	-11%	nt	nt	nt
COc1cc(-c2nc3cnccn3c2Nc2ccc(C)cc2)ccc1O	-35%	?	-27%	16µM*	20%	?
COc1cc(NS(=O)(=O)c2ccc3c(c2)CC(=O)N3)cc(OC)c1OC	-7%	nt	2%	nt	13%	i
CC(=O)c1cccc(NC(=O)Cc2cccs2)c1	2%	19%	-2%	-2%	9%	i
CN1CCN(c2ncnc3c2ncn3[C@H]2CN(Cc3ccc(C(=O)O)cc3)C[C@@H](CO)O2)CC1	1%	26%	-3%	2%	3%	i
COc1ccc(N2CCN(c3oc(/C=C/c4ccc(F)cc4)nc3C#N)CC2)cc1	-19%	nt	nt	nt	nt	nt
Cc1ccc(C#N)c(SCCN2CCCCC2)n1	-25%	9%	0%	11%	-7%	i
O=C1CC(=C(c2ccccc2)c2ccccc2)C(=O)N1CCCCN1CCN(c2ccccc2)CC1	-19%	18µM*	?	16µM*	-28%	i
CCN(CC)CCNC(=O)c1ccc(NC(=O)c2cn(-c3ccccc3)nc2-c2cccs2)cc1	11µM*	?	?	?	?	nt
O=C1CC(=O)OC(c2ccc([N+](=O)[O-])cc2)O1	-57%	16µM*	?	4.6µM*	nt	?
CCOC(=O)Cc1csc(NC(=O)CS(=O)(=O)Cc2ccccc2)n1	-80%	19%	?	16%	-3%	i
CCN1CCN(c2ccc(S(=O)(=O)N3CCCCC3)cc2NC(=O)/C=C/c2ccc(F)cc2)CC1	-75%	-4%	?	-4%	-15%	i
COc1cc(C(=O)Nc2nc3c(s2)Cc2c(Br)ccc(OC)c2-3)cc(OC)c1OC	-10%	nt	2%	nt	-11%	i
COC(=O)C1CCN(Cc2ccc3c(c2)CN(C(=O)c2cc(-c4ccc(C)o4)[nH]n2)CCO3)CC1	nt	nt	nt	nt	nt	i
Oc1[nH]c2ccccc2c1N=Nc1nc2ccccc2s1	-21%	12%	11%	0%	77%	i
Cc1ccc(NC(=O)c2cc3c(=O)[nH]c4ccccc4c3n2C)cc1F	-9%	nt	3%	nt	-6%	i
CCOc1ccc(OCc2cccc(C(=O)Nc3ccc(CN4CCCCC4)cc3)c2)cc1	10µM*	15µM*	0%	?	?	?
